# Measurements reported in PubChem BioAssay.
# Values without a mark were called inactive. The rule behind the calls is not given here.
# Biological target: Pantothenate synthetase (Mycobacterium tuberculosis (strain ATCC 25618 / H37Rv)) (UniProt P9WIL5)
# Assay: Recombinant Mtb pantothenate synthetase (PanC) inhibitors, coupled enzyme, confirmatory (AID 375);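 note: 0% = full reaction with vehicle and 100% = no enzyme background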
# Conditions: coupled enzyme assay; at 10 µM, active compounds read high
# Pantothenate synthetase (Mycobacterium tuberculosis (strain ATCC 25618 / H37Rv)), sequence (P9WIL5 whole entry, looked up): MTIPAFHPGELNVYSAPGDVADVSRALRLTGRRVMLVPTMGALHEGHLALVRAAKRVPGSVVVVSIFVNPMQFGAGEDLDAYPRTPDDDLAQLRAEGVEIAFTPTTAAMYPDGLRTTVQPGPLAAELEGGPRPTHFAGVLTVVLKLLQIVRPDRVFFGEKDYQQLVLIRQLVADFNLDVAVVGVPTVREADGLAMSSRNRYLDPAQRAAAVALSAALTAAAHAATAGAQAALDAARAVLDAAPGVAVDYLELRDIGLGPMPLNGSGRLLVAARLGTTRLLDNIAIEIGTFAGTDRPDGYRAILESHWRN
row,Structure (SMILES),inhibition
1,CCOC(=O)c1nnc2cc(-c3ccc(Br)cc3)nn2c1C,0%
2,CCOc1nc(-c2ccncc2)nc2ccccc12,0%
3,Nc1nc(Nc2ccc(Cl)cc2Cl)nc(C(F)(F)F)n1,0%
4,CNCCC(Oc1ccc(C(F)(F)F)cc1)c1ccccc1 (stereo not given),4%
5,COc1cccc(C(=O)CN2CCC(NC(=O)NC3CCCCC3)CC2)c1,6%
6,Cc1ccc(S(=O)(=O)NCC(c2cccnc2)N(C)C)cc1 (stereo not given),3%
7,CC1Cc2ccccc2N1NC(=O)c1ccc(Cl)c(S(N)(=O)=O)c1 (stereo not given),0%
8,Cc1cccc(OCCCC(=O)O)c1,3%
9,Cc1cc(C)c(C#N)c(SCc2[nH]nc3c2C(c2ccccc2)C(C#N)=C(N)O3)n1 (stereo not given),0%
10,Cc1onc(-c2ccccc2)c1C(N)=O,0%
11,O=C(CSc1nnc2c3cc(F)ccc3nc(-c3ccccc3)n12)N1CCOCC1,0%
12,COc1ccccc1C(=O)N1CCN(CCc2ccccc2)CC1,6%
13,NC(=O)COC(=O)c1ccc(S(=O)(=O)N2CCCCCC2)cc1,0%
14,O=C(CSc1nc2ccccc2o1)NC(=O)NCc1ccco1,0%
15,COc1ccccc1NC(=O)CSc1nnnn1-c1ccc2c(c1)OCO2,0%
16,COc1ccc(NC(=O)C(C)NS(=O)(=O)c2ccc(NC(C)=O)cc2)cc1Cl (stereo not given),9%
17,CCNc1nc(NCC)n2c(SCc3nc4ccccc4c(=O)[nH]3)nnc2n1,1%
18,CC1(C)CC(=O)C2=C(C1)N(CC1CCCO1)C(=O)C2(O)C(F)(F)F (stereo not given),0%
19,CC(NC(=O)COc1ccccc1)C(=O)NC1=NCCS1 (stereo not given),0%
20,ON1C2CCCCC2N(O)C1c1c(F)c(F)c(F)c(F)c1F (stereo not given),7%

row,Structure (SMILES),inhibition
1,CC(=O)n1cc(-c2ccncc2)c2ccccc21,0%
2,COc1ccccc1NC(=O)N1CCN(c2cccc(C(F)(F)F)c2)CC1,4%
3,COc1ccc(N2CCN(CCNC(=O)CCS(=O)(=O)c3cccc4nsnc34)CC2)cc1,0%
4,CCc1cc2c(=O)c(-c3nc4ccccc4[nH]3)coc2cc1OC(=O)N1CCOCC1,7%
5,C=CCNC(=O)C1CC(=O)N(c2ccc(OCC(=O)Nc3ccc(OC)cc3)cc2)C1 (stereo not given),0%
6,COc1cccc(C(=O)NC2=NCCS2)c1,0%
7,O=C(NCC12CC3CC(C1)CC(CNC(=O)N1CCCC1)(C3)C2)N1CCCC1,0%
8,Cc1nnc(SCc2cc(=O)[nH]c(N3CCCCC3)n2)s1,1%
9,O=C(CN(C(=O)CCNC(=O)c1ccco1)c1ccccc1)NC1CCCC1,2%
10,CCN(CC)S(=O)(=O)N1CCC(C(=O)NCC2COc3ccccc3O2)CC1 (stereo not given),1%
11,CCN(CC)S(=O)(=O)c1ccc(NC2c3ccccc3C(=O)N2CCN2CCOCC2)cc1 (stereo not given),0%
12,CCCCN(CC)S(=O)(=O)N1CCC(C(=O)NCc2ccc(F)cc2)CC1,6%
13,CCOc1ccc(-c2nnc3sc(-c4c(OC)cccc4OC)nn23)cc1,0%
14,COc1ccc(CC(=O)OCn2nnc3ccccc3c2=O)cc1,4%
15,COc1ccccc1-c1nc2n(n1)C(c1ccc(Cl)cc1)C(C(N)=O)=C(C)N2 (stereo not given),0%
16,CCOC(=O)C1=C(c2ccccc2)N2CCN=C2S1,3%
17,CCOC(=O)C1C(=O)NC(SCC(=O)Nc2nccs2)=C(C#N)C1c1ccccc1OCC (stereo not given),0%
18,CN(C)CC(C(=O)c1ccccc1)c1ccccc1 (stereo not given),4%
19,NC(N)=NC(N)=NCCc1ccccc1,4%
20,Cc1cc(Br)c(S(=O)(=O)n2nnc3ccccc32)cc1C,2%
